SMILES strings stand for the structures. Calls of active or inactive are those of the source. How the source made its calls: active means hit-call score of the fitted dose curve at least 0.9, where 1 is the maximum; inactive means score below 0.9.

The nature of assay [1]: ATG_E_Box_CIS: Attagene CIS-FACTORIAL HepG2 Assay for human Enhancer Box (E-box) (AID 2282936). Particulars: HepG2 E-box cis-reporter transcription, actives raise or lower the signal. In outline: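 E-box-driven reporter transcripts measured in transiently transfected HepG2 after 24 h exposure: RNA reverse-transcribed, PCR-amplified, fluorescently labelled, digested and resolved by capillary electrophoresis. Gain or loss relative to DMSO.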

A short description of assay [2]: ATG_EGR_CIS: Attagene CIS-FACTORIAL HepG2 Assay for human Early Growth Response 1 (EGR1) (AID 2282938). Conditions: HepG2 Attagene CIS-FACTORIAL EGR reporter mRNA; actives raise or lower the signal. In outline: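 HepG2 cells transiently transfected with cis-element-driven multiplexed reporter units, dosed for 24 h. EGR1-element reporter mRNA quantified by RT-PCR, 6-FAM labelling, HpaI digestion and capillary electrophoresis; bidirectional fit versus DMSO.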

Assay [3] can be described thus: ATG_M_19_CIS: Attagene CIS-FACTORIAL HepG2 Assay for M19 Transcription Factor (Internal Marker) (AID 2282939). Conditions: HepG2 Attagene CIS-FACTORIAL M19 internal marker reporter; actives raise or lower the signal. The method in brief:
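Chemical-treated HepG2 (24 h) with MRTU constructs; reporter transcripts detected by fluorescent RT-PCR fragment analysis on capillary electrophoresis. Internal background marker, DMSO as baseline.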

The nature of assay [4]: ATG_Ets_CIS: Attagene CIS-FACTORIAL HepG2 Assay for human Erythroblast Transformation Specific (ETS) (AID 2282941). Particulars: HepG2 ETS cis-reporter transcription, actives raise or lower the signal. In outline: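 Endogenous transcription factor activity read as reporter mRNA via RT-PCR and capillary electrophoresis, with gain or loss fitted bidirectionally against DMSO. Human HepG2 liver cells, transiently transfected CIS reporter constructs, 24 h exposure.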

In assay [5] the target is Hepatocyte nuclear factor 3-beta (Homo sapiens) (UniProt Q9Y261). The experiment in a line: ATG_FoxA2_CIS: Attagene CIS-FACTORIAL HepG2 Assay for human Forkhead box A2 (FOXA2) (AID 2282942). Particulars: HepG2 cis-reporter transcription factor activity, 24 h; actives raise or lower the signal. The method in brief: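 HepG2 transiently transfected with a multiplexed cis-promoter reporter library read endogenous FOXA2 activity. After 24 h compound exposure, reporter mRNA was quantified by RT-PCR, HpaI digestion and capillary electrophoresis. Bidirectional fit against DMSO.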
Sequence of Hepatocyte nuclear factor 3-beta (Homo sapiens) (Q9Y261 whole entry, looked up): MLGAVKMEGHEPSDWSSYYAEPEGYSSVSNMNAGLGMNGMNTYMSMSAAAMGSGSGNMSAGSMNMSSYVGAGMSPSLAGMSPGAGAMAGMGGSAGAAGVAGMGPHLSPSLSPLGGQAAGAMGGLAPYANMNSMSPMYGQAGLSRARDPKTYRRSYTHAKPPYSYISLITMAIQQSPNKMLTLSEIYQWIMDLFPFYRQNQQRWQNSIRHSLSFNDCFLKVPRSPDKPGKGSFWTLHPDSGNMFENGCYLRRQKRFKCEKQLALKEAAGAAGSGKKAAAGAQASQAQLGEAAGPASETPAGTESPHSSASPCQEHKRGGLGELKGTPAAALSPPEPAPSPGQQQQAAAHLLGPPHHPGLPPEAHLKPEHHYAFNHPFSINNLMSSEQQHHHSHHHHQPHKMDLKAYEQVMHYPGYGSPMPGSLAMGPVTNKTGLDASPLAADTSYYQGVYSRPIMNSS

Assay [6] is described as follows: ATG_FoxO_CIS: Attagene CIS-FACTORIAL HepG2 Assay for human Forkhead box O (FoxO) (AID 2282943). Particulars: HepG2 Attagene cis-reporter, FoxO element, mRNA; actives raise or lower the signal. The method in brief:
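HepG2, transient MRTU transfection (cis element, endogenous TFs). Dose 24 h. TriZol RNA → oligo(dT) RT → PCR → 6-FAM primer extension → HpaI cut → CE. Gain/loss vs DMSO.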

Assay [7] is described as follows: ATG_GATA_CIS: Attagene CIS-FACTORIAL HepG2 Assay for human GATA Binding Protein (AID 2282944). Particulars: HepG2 GATA cis-element reporter, Attagene multiplex mRNA; actives raise or lower the signal. The method in brief:
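Transfected cis-reporter HepG2 cells were treated with chemicals for 24 hours. Total RNA was then converted to cDNA, amplified with reporter-specific primers and analysed by fluorescent capillary electrophoresis, using DMSO-treated wells as baseline.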

Assay [8] deals with Bile acid receptor (Homo sapiens) (UniProt Q96RI1). In words: ATG_IR1_CIS: Attagene CIS-FACTORIAL HepG2 Assay for human Nuclear Receptor Subfamily 1 Group H Member 4 (NR1H4), IR1 submotif (AID 2282946). Conditions: IR1 reporter transcription, actives raise or lower the signal. The method in brief:
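HepG2 cells transiently transfected with multiplexed cis-element reporter units read endogenous transcription factor activity. After 24 h compound exposure, reporter mRNA was quantified by RT-PCR, fluorescent labelling, HpaI digestion and capillary electrophoresis; bidirectional fitting versus DMSO baseline.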

Assay [9] is described as follows: ATG_ISRE_CIS: Attagene CIS-FACTORIAL HepG2 Assay for human Interferon Regulatory Factor 1 (IRF1) binding to an Interferon-Stimulated Response Element (ISRE) (AID 2282948). Particulars: HepG2 ISRE cis-reporter (Attagene), mRNA transcription readout; actives raise or lower the signal. In outline:
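Endogenous transcription factor activity read as reporter transcript abundance via RT-PCR and capillary electrophoresis. HepG2 cells transiently transfected, 24 h chemical exposure. Gain or loss fitted against DMSO baseline.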

A short description of assay [10]: ATG_M_32_CIS: Attagene CIS-FACTORIAL HepG2 Assay for M32 Transcription Factor (Internal Marker) (AID 2282949).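 Further: background control marker of the multiplexed CIS panel rather than a real target.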 Particulars: HepG2 Attagene cis-factorial M32 reporter, mRNA; actives raise or lower the signal. In outline: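 HepG2 transfectants (cis-regulated reporter transcription units) dosed 24 h. Reporter mRNA by RT-PCR plus CE, analysed as gain or loss relative to DMSO.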

The nature of assay [11]: ATG_M_06_CIS: Attagene CIS-FACTORIAL HepG2 Assay for M06 Transcription Factor (Internal Marker) (AID 2282950). Particulars: HepG2 Attagene CIS-FACTORIAL M06 internal marker reporter; actives raise or lower the signal. In outline: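 Cells (HepG2, transiently carrying cis-driven reporter units) receive chemical for 24 h before RNA isolation. Reporter cDNA is PCR-amplified, FAM-labelled by primer extension, HpaI-digested and sized on a capillary analyser.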

For assay [12], the target named is Hypoxia-inducible factor 1-alpha (Homo sapiens) (UniProt Q16665). In words: ATG_HIF1a_CIS: Attagene CIS-FACTORIAL HepG2 Assay for human Hypoxia Inducible Factor 1 (HIF1A) (AID 2282951). Particulars: HepG2 Attagene cis-factorial HIF1a reporter transcription; actives raise or lower the signal. In outline: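 HepG2 cells transiently transfected with multiple cis-regulated reporter transcription units measure endogenous transcription factor activity. After 24 h exposure, reporter mRNA is quantified by RT-PCR with 6-FAM labelling, HpaI digestion and capillary electrophoresis. Bidirectional fitting against DMSO.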
Sequence of Hypoxia-inducible factor 1-alpha (Homo sapiens) (Q16665 whole entry, looked up): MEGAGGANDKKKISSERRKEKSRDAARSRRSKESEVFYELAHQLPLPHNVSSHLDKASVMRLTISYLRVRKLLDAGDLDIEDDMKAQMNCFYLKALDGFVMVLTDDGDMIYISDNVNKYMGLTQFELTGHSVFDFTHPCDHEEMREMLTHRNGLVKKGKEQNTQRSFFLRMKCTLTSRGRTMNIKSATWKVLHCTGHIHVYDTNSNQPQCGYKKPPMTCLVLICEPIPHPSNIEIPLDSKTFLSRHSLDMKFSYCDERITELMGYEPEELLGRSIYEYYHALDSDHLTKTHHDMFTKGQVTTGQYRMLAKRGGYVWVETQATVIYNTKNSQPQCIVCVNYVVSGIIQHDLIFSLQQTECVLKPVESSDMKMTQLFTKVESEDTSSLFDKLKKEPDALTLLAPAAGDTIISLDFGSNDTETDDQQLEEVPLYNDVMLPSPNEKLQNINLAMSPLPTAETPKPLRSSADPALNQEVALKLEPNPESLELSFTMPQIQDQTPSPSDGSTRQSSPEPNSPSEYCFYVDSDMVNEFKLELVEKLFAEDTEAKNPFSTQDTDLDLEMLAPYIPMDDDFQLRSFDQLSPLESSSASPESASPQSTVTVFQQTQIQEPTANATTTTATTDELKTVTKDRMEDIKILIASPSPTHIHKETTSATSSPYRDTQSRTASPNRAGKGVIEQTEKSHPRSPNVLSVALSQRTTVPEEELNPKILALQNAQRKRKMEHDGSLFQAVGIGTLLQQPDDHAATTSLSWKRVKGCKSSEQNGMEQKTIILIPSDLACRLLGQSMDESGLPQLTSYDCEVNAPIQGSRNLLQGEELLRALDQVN

For assay [13], the target named is Hepatocyte nuclear factor 6 (Homo sapiens) (UniProt Q9UBC0). In words: ATG_HNF6_CIS: Attagene CIS-FACTORIAL HepG2 Assay for human Hepatocyte Nuclear Factor 6 (HNF6) (AID 2282952). Particulars: HepG2 Attagene cis-factorial HNF6 reporter transcription; actives raise or lower the signal. In outline: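 Endogenous transcription factor activity in human HepG2 liver cells was captured through cis-regulated reporter constructs. After 24 h treatment, reporter mRNA was measured by RT-PCR with capillary electrophoresis, and activity was fitted in both directions relative to DMSO.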
Sequence of Hepatocyte nuclear factor 6 (Homo sapiens) (Q9UBC0 whole entry, looked up): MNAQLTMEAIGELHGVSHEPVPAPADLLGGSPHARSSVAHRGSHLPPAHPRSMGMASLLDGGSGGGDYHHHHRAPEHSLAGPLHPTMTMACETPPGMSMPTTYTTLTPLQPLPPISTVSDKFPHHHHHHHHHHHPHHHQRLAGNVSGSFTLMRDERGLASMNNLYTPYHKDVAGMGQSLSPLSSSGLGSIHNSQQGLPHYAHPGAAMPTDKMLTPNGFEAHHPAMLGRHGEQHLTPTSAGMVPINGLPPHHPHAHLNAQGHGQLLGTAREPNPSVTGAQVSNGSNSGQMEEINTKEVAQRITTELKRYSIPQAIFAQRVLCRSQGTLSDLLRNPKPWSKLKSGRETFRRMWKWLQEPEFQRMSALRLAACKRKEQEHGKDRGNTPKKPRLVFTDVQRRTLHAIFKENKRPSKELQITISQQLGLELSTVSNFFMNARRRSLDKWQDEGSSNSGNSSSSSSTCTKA

Assay [14] has as its target Heat shock factor protein 1 (Homo sapiens) (UniProt Q00613). In words: ATG_HSE_CIS: Attagene CIS-FACTORIAL HepG2 Assay for human Heat Shock Transcription Factor 1 (HSE) (AID 2282953). Particulars: HepG2 HSE cis-reporter, Attagene RNA transcription; actives raise or lower the signal. In outline:
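Liver-derived HepG2 cells carry transiently introduced multiple reporter units governed by cis promoters. Reporter RNA measured 24 h post-dose through reverse transcription, PCR amplification, fluorescent labelling and capillary electrophoresis, normalised to DMSO.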

The nature of assay [15]: ATG_MRE_CIS: Attagene CIS-FACTORIAL HepG2 Assay for human Metal Responsive Element (MRE) (AID 2282954). Conditions: HepG2 MRE cis-reporter transcription, Attagene multiplex; actives raise or lower the signal. The method in brief: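 Endogenous MRE-dependent transcription read as reporter mRNA in transiently transfected human HepG2 cells at 24 h. RNA reverse-transcribed, PCR-amplified, labelled and resolved by capillary electrophoresis; gain or loss relative to DMSO.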

A short description of assay [16]: ATG_PBREM_CIS: Attagene CIS-FACTORIAL HepG2 Assay for human Phenobarbital-responsive Enhancer Module (PBREM) (AID 2282955). Conditions: HepG2 PBREM cis-reporter, Attagene multiplexed transcription; actives raise or lower the signal. In outline:
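HepG2 cells transiently transfected with multiple cis-regulated reporter units measure endogenous transcription factor activity; 24 h compound exposure. Reporter mRNA quantified by RT-PCR, fluorescent labelling, HpaI digestion and capillary electrophoresis; bidirectional fit versus DMSO.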

Assay [17] can be described thus: ATG_GLI_CIS: Attagene CIS-FACTORIAL HepG2 Assay for human Zinc Finger Protein GLI1 (AID 2282945). Particulars: HepG2, Attagene cis-factorial reporter mRNA, GLI element; actives raise or lower the signal. The method in brief: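 Bidirectional curve fits relative to DMSO, using reporter mRNA levels from RT-PCR plus capillary electrophoresis. Cells were HepG2 transiently carrying cis-regulated reporter constructs, harvested 24 h after dosing.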

Assay [18] in a line: ATG_GRE_CIS: Attagene CIS-FACTORIAL HepG2 Assay for human Glucocorticoid Response Elements (GRE) (AID 2282947). Conditions: HepG2 GRE cis-reporter, Attagene multiplex mRNA; actives raise or lower the signal. The method in brief:
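Reporter transcripts read by RT-PCR with capillary electrophoresis fluorescence after a 24 h chemical exposure of HepG2 cells transiently transfected with multiple cis-element reporter units. Gain or loss fitted against DMSO.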

A short description of assay [19]: ATG_ERE_CIS: Attagene CIS-FACTORIAL HepG2 Assay for Estrogen Response Element (ERE) (AID 2282940). Particulars: HepG2 ERE cis-reporter, Attagene RNA transcript; actives raise or lower the signal. The method in brief:
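Human liver cells (HepG2) bearing transiently transfected, promoter-regulated reporter units were exposed 24 h. Reporter mRNA induction was detected by capillary electrophoresis of labelled RT-PCR products and fitted bidirectionally to DMSO.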

Sequence of Heat shock factor protein 1 (Homo sapiens) (Q00613 whole entry, looked up): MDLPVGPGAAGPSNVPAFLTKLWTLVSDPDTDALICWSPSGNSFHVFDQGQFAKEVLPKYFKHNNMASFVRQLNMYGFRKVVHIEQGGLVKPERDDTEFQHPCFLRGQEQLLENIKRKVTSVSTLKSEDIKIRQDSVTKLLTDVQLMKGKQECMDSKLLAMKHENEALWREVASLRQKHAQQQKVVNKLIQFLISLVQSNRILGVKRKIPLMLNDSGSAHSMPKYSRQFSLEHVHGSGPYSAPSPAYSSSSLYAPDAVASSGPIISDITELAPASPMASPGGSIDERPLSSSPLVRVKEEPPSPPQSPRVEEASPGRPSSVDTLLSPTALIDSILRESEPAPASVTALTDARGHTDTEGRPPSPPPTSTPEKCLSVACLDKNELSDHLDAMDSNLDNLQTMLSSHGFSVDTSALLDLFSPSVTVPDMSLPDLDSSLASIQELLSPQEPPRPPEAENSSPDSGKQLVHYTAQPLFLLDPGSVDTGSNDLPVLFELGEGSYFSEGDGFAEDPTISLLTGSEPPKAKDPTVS
Sequence of Bile acid receptor (Homo sapiens) (Q96RI1 whole entry, looked up): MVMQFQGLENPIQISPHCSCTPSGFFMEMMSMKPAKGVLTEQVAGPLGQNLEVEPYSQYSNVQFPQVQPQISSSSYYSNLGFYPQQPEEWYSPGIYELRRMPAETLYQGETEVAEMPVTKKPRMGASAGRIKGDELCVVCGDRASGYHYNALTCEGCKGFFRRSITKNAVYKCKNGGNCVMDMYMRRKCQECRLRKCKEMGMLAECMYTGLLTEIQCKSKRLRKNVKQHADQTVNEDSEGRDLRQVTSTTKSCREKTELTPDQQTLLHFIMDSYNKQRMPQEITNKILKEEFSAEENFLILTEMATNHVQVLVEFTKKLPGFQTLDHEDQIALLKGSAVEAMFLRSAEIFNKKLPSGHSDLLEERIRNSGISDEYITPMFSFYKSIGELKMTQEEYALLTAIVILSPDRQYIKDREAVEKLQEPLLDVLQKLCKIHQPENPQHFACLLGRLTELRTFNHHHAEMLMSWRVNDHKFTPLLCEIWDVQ

With `Cc1c(Cl)c(=O)oc2cc(O)ccc12`, the result in assay [1], in assay [2], in [3], in [4], in assay [5] and in assay [6] was inactive. Besides, the result in [7], in assay [8], in assay [9], in [10], in [11] and in assay [12] was inactive. Also, the outcome in [13], in assay [14] and in assay [15] was inactive. In addition, the AC50 in assay [16] was 37.3 µM (active).

As to `CCCCCCCCCCCCCCCCCC(=O)OCC(CC)CCCC` (configuration not stated), the outcome in assay [1], in assay [2], in assay [3], in assay [4], in assay [5] and in assay [6] was inactive. For the same molecule, the result in assay [17], in assay [9], in assay [10], in assay [11], in assay [13] and in [14] was inactive. The call in assay [15] and in assay [16] was inactive.

Consider `CC(C)[C@@H]1CC[C@@H](C)CC1=O`, for which the result in [1], in assay [2], in assay [3], in assay [4], in assay [5] and in assay [6] was inactive. The molecule was classed as inactive in assay [7], in assay [17], in assay [9], in assay [10], in assay [13] and in assay [14]. In addition, the outcome in assay [15] was inactive. In [12], the AC50 was 38.4 µM (active).

Consider `C=CC(C)(O)CCC=C(C)CCC=C(C)C` (configuration not stated), for which the AC50 was 131 µM (active) in assay [1]; 100 µM (active) in assay [2]; 176 µM (active) in assay [3]; 164 µM (active) in assay [4]; 100 µM (active) in [18]; 170 µM (active) in assay [9]. The AC50 is 166 µM (active) in [11]; 170 µM (active) in assay [12]; 158 µM (active) in assay [13]; 163 µM (active) in [14]; 136 µM (active) in [15]. The outcome in assay [5], in assay [6], in assay [7], in assay [8] and in assay [10] was inactive.

In the case of `C=CC(=O)NCOCC(C)C`, the result in [1], in [2], in [3], in assay [4], in [5] and in assay [6] was inactive. For the same molecule, the molecule was called inactive in [7], in assay [17], in assay [8], in assay [9], in [10] and in assay [11]. The molecule was classed as inactive in assay [12], in assay [13], in assay [14] and in assay [15].

As for `C=C(C)C(=O)OCc1ccccc1`, the result in assay [1], in [2], in assay [3], in [19], in [4] and in [5] was inactive. Further, the molecule was classed as inactive in assay [6], in assay [7], in assay [17], in [8], in assay [9] and in assay [11]. For the same molecule, the molecule was classed as inactive in assay [12], in [13], in [15] and in assay [16].

Consider `C=C(C)C(=O)O[C@H]1C[C@@H]2CC[C@@]1(C)C2(C)C`, for which the AC50 in assay [1] is 147 µM (active); in assay [19], 60.7 µM (active); in [12] it was 73.3 µM (active). In addition, the molecule was called inactive in [2], in assay [3], in assay [4], in [5], in assay [6] and in [7]. Also, the result in assay [17], in [9], in assay [10], in assay [13], in assay [14] and in [15] was inactive.

For the molecule `Nc1cc(Cl)c(O)c(Cl)c1`, the result in assay [1], in assay [3], in [19], in [4], in assay [5] and in assay [18] was inactive. Further, the call in assay [12] and in assay [13] was inactive. The AC50 was 136 µM (active) in assay [2]; 135 µM (active) in assay [6]; 157 µM (active) in [17]; 100 µM (active) in [9]; 142 µM (active) in assay [14]; 79 µM (active) in assay [15]. The AC50 in assay [16] was 84.9 µM (active).

As usually defined, the AC50 is the concentration at which the activity in the assay is half-maximal.

The record behind these values is PubChem BioAssay (EPA / NIEHS).
